# Hits are enriched below; roughly 1.8% of the tested compounds scored in any of these assays.
# VLA-4 inh: inhibition in a human VLA-4 binding assay; VLA-4 expressing cells, ligand binding flow cytometry; inhibition, % (about 7 µM as worked out from the volumes in the protocol); hit rate 0.2% among 330,000; P13612; in the data active = inhibition above about 50%
# A3G deaminase: inhibitors of human APOBEC3G DNA deaminase | Q9HC16 | inhibition, % at 20 µM | hit rate 0.28% among 330,000 | AID 493012 | recombinant A3G, ssDNA deamination FAM/TAMRA fluorescence;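 active = inhibition of at least 40% at 20 µM, with no more than 30% in the related APOBEC3A deaminase screen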;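 also: plate controls were DMSO wells with A3G for no effect and wells lacking A3G enzyme for full effect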
# APOBEC3A inh: inhibitors of human APOBEC3A DNA deaminase; P31941; recombinant A3A, FAM/TAMRA ssDNA deamination fluorescence; inhibition, % at 20 µM; hit rate 0.41% among 330,000; AID 493011;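 active = at least 40% inhibition at 20 µM here, with at most 30% in a related deaminase screen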;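 also: plate controls were A3A with DMSO for no effect and wells lacking A3A enzyme for full effect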
# Target sequence (P31941 whole entry, looked up): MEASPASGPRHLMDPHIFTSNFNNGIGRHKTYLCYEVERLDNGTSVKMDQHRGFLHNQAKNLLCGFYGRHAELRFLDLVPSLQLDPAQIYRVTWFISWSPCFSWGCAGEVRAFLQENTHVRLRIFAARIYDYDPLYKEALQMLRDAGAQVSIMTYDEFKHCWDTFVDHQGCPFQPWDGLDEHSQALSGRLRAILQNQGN
# NRP1-CendR mod: NRP-1/CendR interaction modulation; O14786; FAM-RPARPAR peptide binding to NRP-1, fluorescence polarization; inhibition, % at 25 µM; hit rate 0.85% among 360,000; AID 602438;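 active = inhibition or corrected inhibition above about 18%, plus a signal ratio from 0.5 to 1.5, limit read from the data, passing the limit was not always enough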
# MIN6 prolif: MIN6 beta-cell proliferation induction; MIN6 cells proliferation, ATPlite luminescence, 48 h; cells starved in 0.2% serum; 100% = growth in 10% serum; proliferation, % at 10 µM; hit rate 0.29% among 330,000;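 active = compounds whose signal lies at least 3.5 SD above the mean of all wells on their plate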;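 also: 0% = DMSO-treated cells in low-serum medium and 100% = 10% serum control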
# APOBEC3A confirm: APOBEC3A (human) deaminase inhibition, confirmed; shares compounds with APOBEC3A inh; recombinant A3A, ssDNA deaminase UDG fluorescence assay; inhibition, % at 20 µM; hit rate 63% among 1,400; AID 493151;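 active = inhibition reaching a set limit, 80% of the first screen's cutoff, at 20 µM in any replicate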;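 also: plate controls were DMSO wells with A3A for no effect and wells lacking A3A enzyme for full effect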
# UDG ctr A3A: counter-screen for APOBEC3A inhibitors: UDG | shares compounds with APOBEC3A inh | inhibition, % at 20 µM | 1,000 tested, under 10 active | UDG counterscreen, FAM/TAMRA uracil oligo fluorescence | AID 504714; call rule not given here
# * marks the source's active call; other numbers are inactive results; nt = no result given.
SMILES,VLA-4 inh,A3G deaminase,APOBEC3A inh,NRP1-CendR mod,MIN6 prolif,APOBEC3A confirm,UDG ctr A3A
CCN(CC)CCCN=C1N[C@@H](c2cccc(F)c2)C(C(=O)OC)=C(C)N1Cc1ccccc1,24.3,15.3,46.4*,-7.0,-5.7,81.8*,-0.2
O=C(N/N=C\C=C\c1ccc2c(c1)OCO2)c1cccnc1,6.5,-3.7,45.1*,1.1,-0.7,0.6,2.9
C[N+]1(CC(=O)OCCCC2CCCCC2)CCCC1,9.6,15.1,69.4*,4.0,0.0,76.5*,-1.3
O=C(Oc1ccc2c(c1)OCO2)c1cc2c(s1)CCC2,10.1,28.9,62.4*,7.9,-5.5,79.5*,nt
CC(=O)OC(C[N+]1(C)CCCCCC1)c1ccccc1 (centres undefined),-21.6,14.1,78.8*,2.9,4.4,69.3*,-2.1
COC(=O)CSc1nnc(-c2ccc(OC)c(OC)c2)o1,0.8,3.6,1.1,-1.2,-1.2,nt,nt
CN(Cc1ccccc1)C1=CC(=[N+]2CCCC2)CC(C)(C)C1,11.8,19.0,57.1*,-1.2,-6.2,69.7*,-1.6
CC(C)C(NC(=O)c1ccc2c(c1)OCO2)C(=O)N/N=C\c1ccco1 (centres undefined),21.1,13.8,47.6*,-14.3,-1.5,52.2*,-1.7
Fc1ccc(CCNC(=S)Nc2ccc(F)cc2)cc1,3.1,-5.2,-7.4,3.7,-3.6,nt,nt
CCCc1cc(=O)oc2cc(OCC(=O)NCCN3CCOCC3)c(Cl)cc12,nt,nt,nt,-10.4,nt,nt,nt
CC(=O)N1CCN(C(=S)c2cccc([N+](=O)[O-])c2)CC1,14.8,-8.9,-6.1,-3.3,1.1,nt,nt
Cc1cccc(-c2nc3ccccc3c(=O)n2NC(=O)c2ccc([N+](=O)[O-])c(C)c2)c1,12.2,-12.5,49.0*,7.1,0.2,-8.3,-0.2
CCCCCC1=CCC/C1=N\NC(=O)c1ccc2c(c1)OCO2,11.5,-0.1,3.4,-18.0,1.4,nt,nt
C#CCN(C[C@H]1[C@H](OC(=O)Nc2c(C)noc2C)[C@H](OC(=O)Nc2c(C)noc2C)C[C@H]2C(=O)N(c3ccccc3)C(=O)[C@@H]12)S(=O)(=O)c1ccc(C)cc1,nt,nt,nt,0.5,nt,nt,nt
C[N+]1(CC(=O)OCCCc2ccccc2)CCOCC1,-0.1,23.6,68.7*,-7.0,2.3,91.7*,5.4
NC(=O)c1ccc(NC(=O)COC(=O)c2cc3c(s2)CCC3)cc1,-13.9,14.6,54.8*,-4.4,-4.4,42.9*,-3.4
CCn1c(C)cc(/C=C2\NC(=O)N(CC(=O)Nc3ccc(F)cc3)C2=O)c1C,1.9,9.9,66.0*,2.0,-4.2,74.1*,1.9
CN(C)CCCNc1c2ccccc2nc2ccccc12,9.8,20.6,53.8*,1.8,-5.9,54.1*,3.6
Cc1ccc(S(=O)(=O)N(CCC(=O)NCc2ccccc2F)c2ccccc2)cc1,-25.9,10.9,6.7,-3.4,-1.2,nt,nt
CC1(C)CC(N2CCN(c3ccccc3)CC2)=CC(=[N+]2CCCC2)C1,6.1,18.1,44.1*,1.9,-4.8,66.0*,-5.3
COc1ccccc1OC(C)C(=O)N1CCC(Cc2ccccc2)CC1 (centres undefined),9.4,5.0,55.4*,4.5,1.8,46.7*,-2.4
Cc1ccc2c(C)c(C(=O)Nc3ccc(S(=O)(=O)Nc4onc(C)c4C)cc3)oc2c1,-8.3,-10.3,-3.8,4.5,-5.7,nt,nt
O=C(CCc1ccccc1)Nc1ncn[nH]1,5.4,-6.8,93.6*,-1.4,-2.7,7.2,2.8
C=CCOn1c(=O)c(-c2ccc(Cl)cc2)[n+]([O-])c2ccccc21,nt,-6.1,2.0,1.0,-0.1,nt,nt
COc1ccc(CCNC(=O)C(C)Sc2ccc(C)cc2)cc1OC (centres undefined),19.6,-7.4,86.3*,-2.4,-0.3,-7.0,-3.3
O=C(COC(=O)[C@@H]1CCCN1S(=O)(=O)c1ccccc1F)NCc1ccc2c(c1)OCO2,-11.6,-1.1,3.0,-8.2,0.9,nt,nt
O=C(NCc1cc([N+](=O)[O-])ccc1O)c1cc(-c2ccncc2)nc2ccccc12,-4.4,-4.1,3.4,-8.1,-2.4,nt,nt
Cc1cc(Br)ccc1NC(=O)CN(C)C(=O)CNC(=O)Cc1ccccc1,-7.9,-7.7,0.1,5.5,2.3,nt,nt
COc1ccc(C(=O)C2CCCN(S(=O)(=O)N(C)C)C2)c(C)c1 (centres undefined),-8.3,-4.3,-0.9,1.4,-2.7,nt,nt
O=C(Cc1ccc(F)cc1)N1CCC(CC2CC(c3cccc(Br)c3)=NO2)(C(=O)NCC2CCCCC2)CC1 (centres undefined),-2.5,-7.0,0.0,-8.7,-8.8,nt,nt
